Compound activity as filed in PubChem.
CYP2C9 activ – human CYP2C9 activators, primary screen, biochemical, luminescence. Cytochrome P450 2C9 (Homo sapiens), P11712. recombinant CYP2C9, luciferin-H conversion; stronger effect = higher value; factor 1 = untreated enzyme, 0 = blocked. activation factor at 5 µM. actives 1.4% (n = 96,000). AID 1024, 2008;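 active = activation factor of 2 or more for CYP2C9 at a 5 µM dose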
Target sequence (P11712 whole entry, looked up): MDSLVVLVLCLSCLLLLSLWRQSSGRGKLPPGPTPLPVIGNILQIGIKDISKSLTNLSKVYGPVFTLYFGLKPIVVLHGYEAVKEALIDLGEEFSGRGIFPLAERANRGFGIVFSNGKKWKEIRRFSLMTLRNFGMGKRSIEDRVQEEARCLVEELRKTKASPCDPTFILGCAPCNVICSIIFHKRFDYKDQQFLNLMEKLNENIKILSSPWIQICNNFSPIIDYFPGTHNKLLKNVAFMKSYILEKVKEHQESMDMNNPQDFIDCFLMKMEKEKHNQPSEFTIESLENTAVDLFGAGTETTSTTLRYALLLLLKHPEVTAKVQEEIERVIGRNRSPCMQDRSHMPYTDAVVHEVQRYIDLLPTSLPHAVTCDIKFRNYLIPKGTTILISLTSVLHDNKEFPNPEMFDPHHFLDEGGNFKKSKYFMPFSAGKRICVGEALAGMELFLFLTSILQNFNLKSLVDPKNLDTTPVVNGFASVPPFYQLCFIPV
CYP2C9 inhib – blockers of cytochrome P450 2C9 activity – biochemical, luminescence, ADME assay, primary screen | P11712 | CYP2C9 Supersomes, luciferin-H conversion | inhibition, % at 5 µM | actives 20% (n = 96,000) | AID 777, 2007;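 active = blocking of liver enzyme CYP2C9 beyond about 50% at 5 µM, limit read from the data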
Measles CPE – compounds protecting cells from measles virus cytopathic effect, primary screen, measles RdRp inhibitor project, single point, MLSMR library, absorbance. protection (pct of control), % at 4 µM. actives 1.5% (n = 140,000). Measles virus-infected cells, CPE protection; in the data active = protection mostly above about 24%, no sharp cut-off; inactive = mostly below about 26%
CYP2C19 inh – blockers of cytochrome P450 2C19 activity – biochemical, luminescence, ADME assay, primary screen; P33261; CYP2C19 Supersomes, luciferin-H EGE luminescence, 30 min; inhibition, % at 5 µM; actives 21% (n = 96,000);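 active = CYP2C19 inhibition above a set limit at 5 µM in the primary screen, cut at about 50% in these data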
CYP2C19 act – human CYP2C19 activators, primary screen, biochemical, luminescence; 96,000 tested, under 10 active; Cytochrome P450 2C19 (Homo sapiens), P33261; activation factor at 5 µM; recombinant CYP2C19, luciferin-H EGE luminescence; stronger effect = higher value; 0 = fully inhibited enzyme, 1 = untreated enzyme; AID 1025, 2008;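 active = activation factor of at least 2 at 5 µM in the primary screen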
Hits are given with their value; – = inactive; · = no result shown. A selection: hits, their analogues and other compounds. The true share with any hit is near 22%.

SMILES | CYP2C9 activ | CYP2C9 inhib | Measles CPE | CYP2C19 inh | CYP2C19 act
CC(NS(=O)(=O)c1ccc(Cl)cc1)C(=O)NCc1ccco1 (stereo not drawn) | – | – | – | 66 | –
Cc1c(C(=O)OC(C)C)sc(N)c1C(=O)OC(C)C | · | · | – | · | ·
CCOc1cc2[nH]c(=S)n(CCCCC(=O)NCc3ccco3)c(=O)c2cc1OCC | – | 72 | – | – | –
CC(C)CN1C(=O)c2ccc(C(=O)Nc3ccncc3)cc2C1=O | – | 97 | – | 98 | –
CCOc1ccc(/C(O)=C2/C(=O)C(=O)N(CCCn3ccnc3)C2c2cccs2)cc1Cl (stereo not drawn) | – | 70.2 | – | – | –
CCOC(=O)CSc1nnc([C@H](Cc2ccccc2)NC(=O)OC(C)(C)C)o1 | – | – | – | – | –
CC(=O)Nc1cccc(C(=O)N2CCN(Cc3ccccc3)CC2)c1 | – | – | – | 96.1 | –
COc1ccc(NC(=O)Cn2c(=O)n(CC(=O)NCc3ccco3)c(=O)c3ccccc32)cc1OC | – | – | – | – | –
COc1cc(/C=N/NC(=O)c2ccc(O)cc2)ccc1Oc1ccc([N+](=O)[O-])cn1 | · | · | – | · | ·
OCCN(CCO)c1ncnc2c1oc1ccc(Br)cc12 | – | – | – | – | –
CCOC(=O)C1CCC(CN(Cc2ccccc2)S(=O)(=O)c2ccc([N+](=O)[O-])cc2)CC1 (stereo not drawn) | · | · | – | · | ·
O=C(c1ccc(Cn2cc(Br)cn2)o1)n1cccn1 | – | – | – | 55 | –
CC1(C)C(=O)C2(CCCC2)C(=O)OC1c1ccco1 (stereo not drawn) | – | – | – | 64 | –
C=C(C)Cn1c(C2CC(=O)N(c3ccccc3F)C2)nc2ccccc21 (stereo not drawn) | · | · | – | · | ·
Cc1ccc(C)c(NC(=O)CS(=O)(=O)c2cn(C)c3ccccc23)c1 | · | · | – | · | ·
CN(Cc1ccc(-n2cccn2)cc1)C(=O)c1cnn2c1NC(c1ccco1)CC2C(F)(F)F (stereo not drawn) | – | 78 | – | – | –
COc1cccc(OCCOCCN(C)CCO)c1 | – | – | – | – | –
CC(=O)Oc1oc(-c2ccccc2)nc1C=Nc1ccccc1 | – | – | – | – | –
O=C(Nc1nccs1)C1CCN(S(=O)(=O)c2c(Cl)cccc2Cl)CC1 | – | – | – | 92 | –
S=C(Nc1ccccc1)c1nc2ccccc2s1 | · | · | – | · | ·
O=C(COC(=O)c1ccccc1C(=O)c1ccccc1)NCCc1ccc(Cl)cc1Cl | · | · | – | · | ·
Cc1nn(Cc2ccccc2Cl)c(C)c1C(=O)NC1=NCCS1 | – | – | – | 66 | –
Cc1cc(Nc2nc3ccccc3nc2Cl)n(-c2ccc([N+](=O)[O-])cc2)n1 | – | – | – | – | –
COc1cc(S(=O)(=O)N2CCCCC2)ccc1NC(C)=O | – | – | 52 | – | –
CCOC(=O)N1CCN(CC(=O)N2c3ccccc3CC2C)CC1 (stereo not drawn) | – | – | – | – | –
SMILES | CYP2C9 activ | CYP2C9 inhib | Measles CPE | CYP2C19 inh | CYP2C19 act
CCCCCCNC(=O)c1cc(-c2ccco2)nc2ccccc12 | · | · | – | · | ·
COc1ccc(NC(=O)CN2CCN(CC(=O)Nc3ccccc3F)CC2)c(OC)c1 | – | 71 | – | 98 | –
O=C(O)c1ccc(C2CCCCC2)cn1 | – | – | – | – | –
COc1ccccc1NC(=O)N(Cc1ccco1)Cc1cc2cc(C)cc(C)c2[nH]c1=O | – | 62 | – | 60 | –
CC(=O)NCCC(=O)Nc1sc2c(c1-c1nc3ccccc3[nH]1)CCCC2 | – | 61 | – | – | –
CCOc1ccccc1C1C2CCCCC2(O)CCN1C(=O)c1cccs1 (stereo not drawn) | · | · | – | · | ·
Cc1ccc(OCc2ccc(C(=O)N3CCOCC3)cc2)cc1C | – | – | – | 71.4 | –
CCN(CC)S(=O)(=O)c1ccc(Br)c(OC)c1 | – | – | – | 82 | –
N=c1n(CCN2CCOCC2)c2ccccc2n1CC(O)COc1ccccc1 (stereo not drawn) | – | – | – | – | –
O=C(C1CCCN(S(=O)(=O)c2cnc[nH]2)C1)N1CCN(c2ccc(Cl)cc2)CC1 (stereo not drawn) | – | 65.2 | – | – | –
CC(=O)Nc1nc(SCCCc2ccccc2)n[nH]1 | – | – | – | 80 | –
COc1ccc(N(C)S(=O)(=O)c2cccc(C(=O)Nc3ccc(-n4cnnn4)cc3)c2)cc1 | – | 84.6 | – | 70.0 | –
COc1cc(C2Nc3ccc4ncccc4c3C3=C2C(=O)CC(C)(C)C3)cc(OC)c1O (stereo not drawn) | – | 76 | – | 63 | –
O=C(CNC(=O)c1ccc(S(=O)(=O)N2CCCC2)cc1)N/N=C/c1ccc(Cl)cc1Cl | · | · | – | · | ·
CN=C1CC(SC)=C1c1ccc(C)cc1 | · | · | – | · | ·
O=C(CN1C(=O)C2CC=CCC2C1=O)NC1=NCCS1 (stereo not drawn) | – | – | – | – | –
Cc1onc(-c2c(F)cccc2Cl)c1C(=O)OCC(=O)NC(c1ccccc1)c1ccccc1 | – | 83.5 | – | – | –
O=C(NC(=S)Nc1ccc(S(=O)(=O)Nc2nccs2)cc1)c1ccc(F)cc1 | · | · | – | · | ·
O=C(O)COc1ccc(S(=O)(=O)c2ccc(OCC(=O)O)cc2)cc1 | – | – | – | – | –
Cc1ccc(NC(=O)CSc2nnc(CNC(=O)c3c(F)cccc3Cl)o2)cc1 | – | 73.3 | – | – | –
Cn1c(=O)c(C(=O)CN2CCCc3ccccc32)c(N)n(Cc2ccccc2)c1=O | – | 93 | – | 87 | –
O=C(O)Cn1c2c(c3ccccc31)CCCC2 | – | – | – | – | –
Cc1cc(SCC(=O)N/N=C/c2ccc(O)c(O)c2O)c(C)cc1Br | – | – | – | – | –
Clc1ccccc1Cn1nnc2c(N3CCCC3)ncnc21 | 2.2 | – | – | 99 | –
COc1ccc(CC(=O)NCc2nnc(SCc3ccc(C)cc3)n2C)cc1 | · | · | – | · | ·
COc1ccc(C2(CNC(=O)/C=C\c3ccco3)CCCC2)cc1OC | – | – | – | – | –
O=C(c1cccc(S(=O)(=O)NCCOc2ccccc2)c1)N1CCN(c2ncccn2)CC1 | – | 87 | – | 87 | –
